Reference: PubChem BioAssay AID720618 (Broad Institute, 2013)
Inconclusive results are not listed. Calls of active or inactive are those of the source. How the calls were made is not given here.

Test: HeLa cell apoptosis via caspase 3/7 – caspase 3/7 luminescence, several timepoints, dry powder, mechanism study for HRAS target identification, late-stage follow-up (AID 720618)
Details: max activity: measured here: caspase 3/7, second timepoint, at 35 µM, stronger effect = higher value

## Cc1onc(C(=O)N2CCN(C(c3ccc(Cl)cc3)c3ccc(OCCOCCOCCNC(=O)OC(C)(C)C)cc3)CC2)c1[N+](=O)[O-] (configuration not stated)
  max activity: 35.4%
  outcome: inactive
